Five compounds from PubChem BioAssay can be followed below.

Several values for one entry are separate records, joined by “and”; a condition that tells them apart may be missing. Identical values can stand only once. For some of these results: Results with a measured potency or affinity are listed apart. Activity calls are given as the source filed them. Rule as the data show it, unless noted: active = parasite load remaining mostly below about 12% (no sharp cut-off); inactive = mostly above about 10%.

Test [1] can be described thus: blockers of polyQ-driven CASP3 activation – cell-based (AID 1583). The note with it: polyglutamine-induced caspase-3 activation, cell assay; stronger effect = higher value;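 tested at 10 µM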.
Test [2] is described as follows: yeast 75Q aggregation reduction – 75Q-TubU reporter (AID 1593). Particulars: Yeast 75Q polyglutamine aggregation reporter.
A short description of test [3]: restoration of touch response, mutant HTT neurons – whole organism, C. elegans mechanosensory neurons, N-terminal huntingtin (AID 1599). Particulars: C. elegans polyQ-huntingtin mechanosensory neurons, stronger effect = higher value.
Test [4] is described as follows: blockers of cytochrome c efflux from mitochondria – biochemical, purified mitochondria (AID 1603).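 Also: mouse liver mitochondria challenged with calcium chloride; signal normalized to the plate average as 100%.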 The note with it: stronger effect = lower value.
A short description of test [5]: polyglutamine aggregate formation blockers (AID 1604). Particulars: polyglutamine-induced protein aggregation inhibition assay; stronger effect = higher value; tested at 2.5 µM.
The nature of test [6]: glutamate transport activators, MN-1 cells, MN-1 cell line (AID 1612).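 Also: tested at 1 µM final; 0% = mean of DMSO vehicle wells on each plate; positive means more glutamate uptake than control and negative means less.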 The note with it: MN-1 motor neuron cells, stronger effect = higher value.
The nature of test [7]: GFP-Q80 aggregate reduction, neuronal-like cells, cell-based, NGF-treated PC12, GFPQ80 (AID 1614).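 Also: lower means fewer inclusions and 0 means no inclusions at all.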 Particulars: PC12 NGF-treated GFP-polyQ80 inclusion reduction.
A short description of test [8]: 75Q-TubH aggregate inhibition, S. cerevisiae, yeast (AID 1616). The note with it: S. cerevisiae 75Q-TubH polyglutamine aggregation suppression; stronger effect = higher value.
Test [9] in a line: P. berghei load reduction in hepatocytes – cell-based, HepG2, luciferase luminescence, HepG2 viability, primary screen (AID 624349).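 Also: 100% = mean of DMSO negative control wells on the same plate.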 Particulars: P. berghei liver stage in HepG2, luciferase luminescence, concentration not given here; parasite load remaining: stronger effect = lower value; viability: measured here: HepG2 viability without parasites.
A short description of test [10]: EMT-state selective cytotoxicity in co-culture – imaging, PC-3E GFP, TEM4-18 mCherry, primary screen (AID 1345086;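 active = compounds killing one labelled cell type while sparing the other, by normalised counts and ratio limits, not self-fluorescent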;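 as to all read-outs here: cells exposed to compound for 72 h before imaging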;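 as to red/green cell ratio (normalised): normalised mesenchymal count divided by normalised epithelial count so high means epithelial killing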). Particulars: PC-3E GFP / TEM4-18 mCherry co-culture, imaging cell counts, at 1 µM; for red/green cell ratio (normalised): actives lie on both sides, counts scaled to control wells, 1 = unselective.
The nature of test [11]: viability loss with induced miR-34 in A549 – imaging, A549 dox-inducible miR-34, nuclei and caspase counts, primary screen (AID 1347080;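 active = compounds whose cell count with miR-34 switched on is under 0.7 times the count with it off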). The note with it: A549 miR-34 inducible, Hoechst nuclei count, 48 h.
Setting [12] is: measured here: epithelial PC-3E GFP cell survival.
Setting [13] is: measured here: mesenchymal TEM4-18 mCherry cell survival.
Where [14] appears, read: stronger effect = lower value, cell number ratio, induced over uninduced.
Setting [15] is: measured here: relative caspase fold change +Dox/-Dox.
Setting [16] is: measured here: total cells with miR-34 induction, stronger effect = lower value.
Where [17] appears, read: measured here: total cells without miR-34 induction.

The inhibition is the drop in the measured response relative to a control, in per cent. In general, viability refers to a read-out of living cells in per cent, often relative to untreated cells. With `C[C@H](CCC(=O)O)[C@H]1CCC2C3C(=O)CC4CC(=O)CC[C@]4(C)C3CC(=O)[C@@]21C` (stereo not given in full), in test [1], the inhibition is 12.1%. Besides, the score in [2] turned out to be 1.59. Moreover, the rescue above control in test [3] was -5.38. Besides, in test [4], the cytochrome c release ratio is 1.29. Besides, the inhibition of aggregation in test [5] is 91.6%. For the same compound, the glutamate uptake change in test [6] is 7.41%. The inclusion score in [7] worked out at 2. For the same compound, the aggregation suppression score in test [8] amounted to 1.06. Also, in test [9], the parasite load remaining is 101% (inactive) and 58% (inactive). Besides, the viability in test [9] is 69.6% and 86.9%. For the same compound, the red/green cell ratio (normalised) in [10] is 1.22 (inactive). Moreover, the normalised cell number in test [10] (setting [12]) was found to be 1.21; in [10] (setting [13]) it was 1.47. Also, the fold change is 0.851 (inactive) in test [11] (setting [14]) and 1.32 in [11] (setting [15]). Further, the cell count was 10500 in test [11] (setting [16]) and 12400 in test [11] (setting [17]).
As to `CC(=O)OCC(=O)[C@@]1(O)[C@H](OC(C)=O)CC2C3CCC4=CC(=O)C=C[C@]4(C)[C@@]3(F)[C@@H](O)C[C@@]21C` (stereo not given in full), in test [1], the inhibition is -24%. Further, the score in test [2] came to 1.15. Also, the rescue above control in test [3] is 19.5. The cytochrome c release ratio in test [4] is 1.31. The compound further registered an inhibition of aggregation in test [5] of 89.7%. Moreover, in test [6], the glutamate uptake change is 9.09%. The same compound displayed an inclusion score in test [7] of 2.5. In test [8], the aggregation suppression score was 0.805. Besides, in test [9], the parasite load remaining is 160% (inactive) and 64.8% (inactive). Moreover, the viability in test [9] was 67.1% and 85.5%. Besides, the red/green cell ratio (normalised) in test [10] was 1.19 (inactive). Besides, the values for the normalised cell number in [10] (setting [12]) and in test [10] (setting [13]) were 0.98 and 1.17, respectively. Moreover, the results for the fold change in test [11] (setting [14]) and in [11] (setting [15]) were 0.86 (inactive) and 3.23, respectively. Further, the results for the cell count in test [11] (setting [16]) and in test [11] (setting [17]) were 7630 and 8870, respectively.
Take `CO[C@H]1C[C@H](O[C@H]2[C@H](C)[C@@H](OC3O[C@H](C)C[C@H](N(C)C)[C@H]3O)[C@@H](C)C[C@]3(CO3)C(=O)[C@H](C)[C@@H](O)[C@@H](C)[C@@H](C)OC(=O)[C@@H]2C)O[C@@H](C)[C@@H]1O` (stereo not given in full): in [1], the inhibition amounted to 27%. This compound also gave a score in [2] of 1.24. The compound further gave a rescue above control in test [3] of 28.2. The cytochrome c release ratio in [4] came to 0.97. This compound also had an inhibition of aggregation in test [5] of 7.94%. For the same compound, in test [6], the glutamate uptake change amounted to 5.06%. Besides, in [7], the inclusion score was determined as 2. In test [8], this compound registered an aggregation suppression score of 1.24. Also, the parasite load remaining in [9] was 283% (inactive) and 48.5% (inactive). The viability in test [9] was 76% and 96.5%. Further, in test [10], the red/green cell ratio (normalised) is 1.12 (inactive). Further, the normalised cell number in test [10] (setting [12]) was found to be 0.84; in [10] (setting [13]), 0.94. The fold change is 0.824 (inactive) in test [11] (setting [14]) and 2.52 in test [11] (setting [15]). The cell count was 10700 in [11] (setting [16]) and 13000 in [11] (setting [17]).
With `CCN1CCN(C(=O)NC(C(=O)N[C@@H]2C(=O)N3[C@@H]2SC(C)(C)[C@@H]3C(=O)O)c2ccccc2)C(=O)C1=O` (stereo not given in full), the inhibition in test [1] was -12.4%. In addition, in [2], the score amounted to 1.33. This compound also showed a rescue above control in test [3] of 11.4. Besides, the cytochrome c release ratio in test [4] is 1. The inhibition of aggregation in test [5] came to 57.7%. Moreover, the glutamate uptake change in test [6] stood at 3.02%. In test [7], this compound displayed an inclusion score of 2. The compound also returned an aggregation suppression score in test [8] of 1.27. Besides, the parasite load remaining in test [9] was 83.4% (inactive) and 122% (inactive). Moreover, in [9], the viability is 73% and 103%. Besides, the red/green cell ratio (normalised) in [10] is 1.25 (inactive). Further, the figures for the normalised cell number in [10] (setting [12]) and in test [10] (setting [13]) were 0.93 and 1.17, respectively. Besides, the fold change was 0.831 (inactive) in test [11] (setting [14]) and 1.11 in [11] (setting [15]). Also, the results for the cell count in test [11] (setting [16]) and in [11] (setting [17]) were 10100 and 12200, respectively.
Regarding `CC(=O)OCC(=O)[C@H]1CCC2C3CCC4=CC(=O)CC[C@]4(C)C3CC[C@@]21C` (stereo not given in full), the inhibition in [1] is -3.1%. Also, the score in test [2] stood at 0.92. Moreover, the rescue above control in test [3] is -2.35. In test [4], the cytochrome c release ratio stood at 1.07. In addition, in [5], the inhibition of aggregation is 63.5%. In test [6], this compound registered a glutamate uptake change of 23%. In test [7], this compound yielded an inclusion score of 2.5. The aggregation suppression score in test [8] turned out to be 0.669. The parasite load remaining in [9] is 44.3% (inactive). Also, the viability in test [9] is 97.7%. For the same compound, the red/green cell ratio (normalised) in [10] is 1.09 (inactive). Moreover, the results for the normalised cell number in test [10] (setting [12]) and in test [10] (setting [13]) were 1.34 and 1.47, respectively. Also, the fold change is 0.848 (inactive) in [11] (setting [14]) and 2.3 in test [11] (setting [15]). The cell count in [11] (setting [16]) turned out to be 9410; in test [11] (setting [17]), 11100.
